# HCV inh: qHTS Assay for Inhibitors of Hepatitis C Virus (HCV); Huh7.5.1 HCVcc-Cre infection, luciferase reporter, 44 h; Potency, µM (doses to about 41.8 µM), actives largely listed as inhibitors; 340,000 tested, 3.4% active; AID 651820, 2012
#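 Antiviral activity was scored by luciferase reporter output from cells infected with HCVcc-Cre (~0.5 moi) in presence of compound, 44 h infection period, cells seeded 1,000/well 4 h prior.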
# Vaccinia mCherry: qHTS for Stage-Specific Inhibitors of Vaccinia Orthopoxvirus: mCherry Reporter Primary qHTS | Vaccinia virus mCherry reporter infection, fluorescence | Potency, µM (top dose mostly 36.5 µM), usual class: inhibitors | 310,000 tested, 0.63% active; calls by dose curve; tested in A549 cells; further: nearly all actives have a fitted effect of over 35% in size
# VACV Venus inh: qHTS for Stage-Specific Inhibitors of Vaccinia Orthopoxvirus: Venus Reporter Primary qHTS; Vaccinia virus Venus reporter expression, fluorescence; AID 720580, 2013; Potency, µM (doses to about 36.5 µM), usual class: inhibitors; 330,000 tested, 0.46% active; calls by dose curve; tested in A549 cells; further: nearly all actives have a fitted effect of over 30% in size
# FMDV inh: High Throughput Screening for Foot and Mouth Disease Virus Antivirals; FMDV antiviral cell-based qHTS; Potency, µM (highest dose often 57.9 µM), most hits filed as inhibitors; 410,000 tested, 1.2% active; AID 1159524, 2015; calls by dose curve; tested in HEK293T cells; further: read-out not given here; nearly all actives have a fitted effect of over 45% in size
# Sm TGR inh: qHTS Assay for the Inhibitors of Schistosoma Mansoni Peroxiredoxins; Schistosoma mansoni thioredoxin glutathione reductase (TGR), Q962Y6; purified TGR, DTNB reduction, TNB absorbance 405 nm; Potency, µM (highest dose often 114 µM), usual class: inhibitors; 360,000 tested, 3% active; AID 485364, 2010; further: nearly all actives have a fitted effect of over 60% in size
#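 First, TGR (20 nM dispensed) and NADPH were mixed with compound. Second, a 15 min room-temperature incubation followed. Third, further NADPH and then DTNB were added to start the reaction. Finally, TNB absorbance was monitored kinetically.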
# HCMV inh: qHTS Assay for inhibitors of the human cytomegalovirus (HCMV). 410,000 tested, 4.5% active. HFF cells, HCMV-luciferase reporter, 72 h; stronger effect = lower value. activity change, negative = inhibition, % at 57.5 µM; in the data active means activity change below about -60%; inconclusive means no clear call, values can overlap the other calls; inactive means above about -39%
#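 Human foreskin fibroblasts infected with luciferase-reporter HCMV at MOI 1 PFU/cell, compounds at two doses. Luciferase measured 72 h post infection; normalized to buffer-only basal and Salinomycin (10uM) controls.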
# Hits are given with their value; 0 = inactive; ? = inconclusive; - = not tested or not shown; [ ] = remark or other dose. A selection: hits, their analogues and other compounds. The true share with any hit is near 9.3%. Unless noted, the call rests on the fitted dose curve; in most records, active means well fitted curve in the direction sought with a large enough effect; inconclusive means small, poorly fitted or top-dose-only effect, or another doubt; inactive means no such curve, though single readings can be large; an effect the other way counts as inactive or inconclusive.
SMILES,HCV inh,Vaccinia mCherry,VACV Venus inh,FMDV inh,Sm TGR inh,HCMV inh
COc1ccc(C(CNC(=O)c2oc3ccc(F)cc3c2C)N2CCCCC2)cc1 (stereo not drawn),11.2µM,-,-,?,0,0
CC1(C)CC(=O)C(C2c3ccccc3Oc3ccccc32)C(=O)C1,0,-,-,0,0,?
CCN(CC)Cc1c(O)ccc2c([N+](=O)[O-])c(C)n(-c3ccc(OC)cc3)c12,?,-,0,0,0,-95.9
CCn1cc([N+](=O)[O-])c(C(=O)Nc2nc3ccc(OC)cc3s2)n1,?,-,-,0,-,-88.8
Cc1ccc(NC(=O)CN(Cc2ccccc2)S(C)(=O)=O)cc1C,0,-,-,0,0,0
C/C(=N\OCc1cccc(C(=O)O)c1)c1ccc(Cl)cc1,0,0,0,10µM,0,0
Cc1c(C(=O)N2CCCCC2)oc2ccc(Br)cc12,22.4µM,0,0,0,0,0
CC1(C)O[C@@H]2[C@H](O1)[C@@H](CO)O[C@H]2n1cc(Br)c(=O)[nH]c1=O,0,0,0,0,-,0
COC(=O)c1nn(-c2c(C)n(C)n(-c3ccccc3)c2=O)cc1O,0,0,0,-,0[11.4 µM],0
O=C(Nc1ccc(Cl)cc1)c1cc(S(=O)(=O)N2CCOCC2)cs1,5.62µM,-,-,?,0,?
COc1cc(CNS(=O)(=O)c2ccc3c(c2)CC(C)N3C(=O)C2CCC2)cc(OC)c1OC (stereo not drawn),10µM,-,-,?,0,0
Clc1cccc(N2CCN(c3ncnc4nc[nH]c34)CC2)c1,0,0,0,0,0,0
O=C1C=CC(=O)N1,?,0,0,0,0.891µM,?
CS(=O)(=O)N1CCCc2cc(C(=O)Nc3cccc(C(F)(F)F)c3)ccc21,-,0[7.34 µM],0[7.34 µM],25µM,0,?
CCOC(=O)N1CCC(N2CCN(Cc3ccccc3)C(CCO)C2)CC1 (stereo not drawn),0,0,0,0,16µM,0
CCN(CC)CCCN(C(=O)c1cccs1)c1nc(-c2ccc(OC)cc2)cs1,11.2µM,-,-,0,?,-
CC(=O)NS(=O)(=O)c1ccc(NS(=O)(=O)c2ccc3ccccc3c2)cc1,0,0,0,0,0,?
CC1(OC(=O)CCc2ccccc2)C(=O)C=C2C=C3CCCN3C=C2C1=O (stereo not drawn),0,0,0,0,35.5µM,0
CCC(NC(=O)Nc1ccc(O)cc1)(C(F)(F)F)C(F)(F)F,0,-,0,0,0,-70.0
Cc1ccc[n+](CC(=O)c2ccc(-c3ccccc3)cc2)c1,0,0,0,0,0,-68
COc1cc(-c2noc(-c3cc4cc(F)ccc4oc3=O)n2)cc(OC)c1OC,-,0,0,0,0,0
Cc1ccc(NC(=O)c2c(C)oc3ccc(O)c(CN4CCCCCC4)c23)cc1,-,0[7.34 µM],0[7.34 µM],?,0,-85.3
CC[C@@H](C)[C@@H](CO)NC(=O)[C@H]1O[C@@H](n2cnc3c(N)ncnc32)[C@H](O)[C@@H]1O,-,0,0,0,-,0
CC(=O)C1=CCN(C)CC1,-,-,-,-,-,0
COc1cccc(C=NNc2nnc(NN=Cc3cccc(OC)c3OC)c3ccccc23)c1OC,?,0,0,20µM,-,0
C=CCNC(=O)C1CCC(CNc2nc(=S)[nH]c3ccccc23)CC1 (stereo not drawn),?,-,-,0,0,0
CCN(C(=O)COC(=O)CNC(=O)C12CC3CC(CC(C3)C1)C2)C1CCS(=O)(=O)C1 (stereo not drawn),0,0,0,0,0,-101.9
Cc1ccc(C)c(NC(=S)NC2CC3CCC(C2)N3Cc2ccco2)c1 (stereo not drawn),0,0,0,-,0,0
Cc1oc2ccc(O)c(CN(C)Cc3ccccc3)c2c1C(=O)Nc1cccc(Cl)c1C,-,0,0,?,0,-66.2

# Source: PubChem BioAssay
